High-throughput results: PubChem BioAssay, several laboratories
The list is not random: actives were taken first. Their share in the collection is about 1.2%.
3CLpro inhibitor – SARS-CoV 3CLpro protease inhibitors, primary screen, biochemical, quenched FRET; AID 1706, 2009; recombinant SARS-CoV 3CLpro, quenched FRET peptide cleavage; 0.14% of 290,000 active; inhibition, % at 6 µM; Replicase polyprotein 1ab (Severe acute respiratory syndrome coronavirus), P0C6X7; in the data active means inhibition above about 12%
PrP UTR inh – inhibition of PrP 5' UTR reporter expression | cell-based PrP 5' UTR mRNA reporter, plate reader | inhibition, % (concentration not given with the values) | 0.35% of 340,000 active; in the data active means inhibition above about 52%
BJeLR viability – MLPCN primary cell-based screen for lethality selective to Ras in HRASV12 cells. BJeLR (HRASV12) viability, CellTiter-Glo ATP luminescence, 48 h. inhibition, % (concentration not given with the values). 0.17% of 300,000 active; in the data active means inhibition above about 50%
PrPC TRFRET – inhibitors of human cell surface prion protein PrPC, primary screen, cell-based, TR-FRET; Major prion protein (Homo sapiens), P04156; TR-FRET read-out; inhibition, % at 13.8 µM; 0.43% of 370,000 active; AID 720596, 2013; in the data active means inhibition above about 24%
SSB-PriA inh – inhibitors of Klebsiella pneumoniae PriA binding to SSB C-terminal tail, primary screen, biochemical, AlphaScreen | PriA–SSB C-terminal tail interaction (Klebsiella pneumoniae) | AlphaScreen SSBct-PriA binding, biotinylated peptide | inhibition, % at 33 µM | 0.6% of 430,000 active | AID 1272365, 2023; in the data active means inhibition mostly above about 37%, no sharp cut-off; inactive means mostly below about 20%
PrP 5UTR single – prion 5' UTR mRNA inhibition, cherry-pick retest | AID 504592, 2011 | shares compounds with PrP UTR inh | inhibition, % at 2.5 µM | 48% of 1,100 active | cell-based prion protein 5' UTR reporter, plate reader; in the data active means inhibition above about 54%
A number is an active result; i = inactive; ? = inconclusive; nt = no result given.

SMILES	3CLpro inhibitor	PrP UTR inh	BJeLR viability	PrPC TRFRET	SSB-PriA inh	PrP 5UTR single
Cc1ccc(S(=O)(=O)CC(=O)Nc2ccc(S(=O)(=O)Nc3ccccn3)cc2)cc1	i	80.2	i	i	i	i
COc1ccc(OC)c(Nc2nc(CC(=O)O)cs2)c1	nt	nt	nt	nt	i	nt
O=C(NCCCn1nc(-c2ccc(F)cc2)ccc1=O)Nc1ccc(F)cc1F	nt	nt	nt	nt	i	nt
CCOC(=O)c1c(NC(C)=O)sc(C(C)=NNc2ccc(C(=O)O)cc2)c1C	nt	nt	nt	nt	i	nt
CN=c1scc(-c2ccccc2F)n1/N=C/c1ccc[nH]1	i	92.2	i	i	nt	90.8
CCN(CC)C(=O)C1CCCN(C(=O)CCn2nnnc2CN2CCOCC2)C1 (stereo not given)	i	i	i	i	i	nt
Cc1cc(NC(=O)c2ccc(Br)c([N+](=O)[O-])c2)no1	i	82.9	i	i	i	i
CC(=O)Nc1cccc(NC(=O)CCc2ccccc2)c1	i	i	i	i	i	nt
Cc1cc(NC(=O)C(=O)NCC(c2ccsc2)N2CCc3ccccc3C2)no1 (stereo not given)	nt	nt	nt	nt	i	nt
Cc1ccccc1NS(=O)(=O)c1nnc(NC(=O)c2ccc(Cl)cc2)s1	i	i	i	i	i	nt
CCn1c(C)cc(C(=O)COC(=O)c2ccccc2[N+](=O)[O-])c1C	nt	94.5	nt	nt	i	96.9
CCOC(=O)N1CCN(CCn2cccn2)CC1	nt	nt	nt	nt	i	nt
O=C1C=C(c2ccc(O)cc2)C[C@@H](c2ccc3c(c2)OCO3)C1	nt	67.2	nt	i	i	i
COC(=O)c1ccc(NC(=O)C(=O)NCC(c2ccco2)N2CCc3ccccc3C2)cc1 (stereo not given)	nt	nt	nt	nt	i	nt
Cc1onc(-c2ccccc2Cl)c1C(=O)NCCN1CCN(c2ccccc2F)CC1	nt	nt	nt	nt	i	nt
O=S(=O)(Cc1cc(F)cc(F)c1)N(Cc1ccccn1)Cc1ccco1	nt	nt	nt	nt	i	nt
COc1cc(OC)cc(-c2cc3nc(C)c(CCC(=O)O)c(C)n3n2)c1	i	54.3	nt	i	i	57.0
CN1CCN(C(CNC(=O)C(=O)NCc2ccc(Cl)cc2)c2ccc3c(c2)CCN3C)CC1 (stereo not given)	nt	nt	nt	nt	i	nt
CCCCN(C)S(=O)(=O)c1ccc(C(=O)Nc2nnc(-c3cccs3)o2)cc1	i	nt	i	nt	nt	nt
CC[C@H](C)NC(=O)CCCCCn1c(=S)[nH]c2c([nH]c3ccc(OC)cc32)c1=O	i	66.2	i	i	i	i
Cc1cc(C(=O)COC(=O)c2ccccc2O)c(C)n1CC1CCCO1 (stereo not given)	nt	88.9	nt	i	i	90.0
COc1ccc(NC(=O)C/C(C)=N/NC(=O)c2ccncc2)c([N+](=O)[O-])c1	i	53.5	i	i	nt	i
CCN(CC)S(=O)(=O)c1ccc(C(=O)Nc2nnc(Cc3cccs3)o2)cc1	nt	nt	nt	nt	i	nt
CCC1=C2CC[C@H]3C(=O)N(c4ccccc4)C(=O)[C@H]3[C@H]2[C@@]2(C)C(=NCc3ccccc3)OC(=O)N2C1=O	nt	75.6	i	i	i	i
COc1ccc(-c2cc3c(nn2)-c2ccccc2C3=O)cc1	i	62.9	i	i	i	?
SMILES	3CLpro inhibitor	PrP UTR inh	BJeLR viability	PrPC TRFRET	SSB-PriA inh	PrP 5UTR single
Cc1ccccc1C=NNc1nc2ccccc2[nH]1	nt	nt	nt	nt	i	nt
CCN1C(=O)[C@H]2[C@H]3CN=C(SCC4CC4)N3[C@@](Cc3ccccc3)(C(=O)OC)[C@H]2C1=O	nt	64.4	nt	i	i	i
CCOC(=O)c1ccc(NC(=O)Cn2nc3n(c(=O)c2=O)CCN3c2ccccc2)cc1	nt	nt	nt	nt	i	nt
COc1cccc(/C=N/Nc2ccc(C(=O)O)cc2)c1O	i	88.1	i	i	nt	89.7
COc1ccc(NC(=O)CSc2ncc(S(=O)(=O)c3ccc(C)cc3C)c(=O)[nH]2)cc1Cl	nt	nt	nt	nt	i	nt
Cc1cc(C(=O)COC(=O)c2ccccc2O)c(C)n1Cc1cccs1	i	90.9	i	i	i	80.0
CCC1(O)C(=O)OCc2c1cc1n(c2=O)Cc2cc3c(N)cccc3nc2-1 (stereo not given)	nt	52.8	nt	i	i	90.3
O=C(O)c1ccc(COc2ccccc2Cl)cc1	i	i	i	i	i	nt
COC(=O)c1c(NC(=O)c2ccc([N+](=O)[O-])o2)sc2c1CCN(C(C)C)C2	i	65.8	i	i	i	97.4
O=C(CCCc1ccccc1)c1ccc2c(c1)OCCO2	i	82.5	i	i	i	88.8
COCCN1CCC(CNC(=O)c2ccc(F)c(F)c2)CC1	nt	nt	nt	nt	i	nt
